This passage reports z-score and composite z-score results from PubChem BioAssay.

The source made the active and inactive calls.

A short description of test [1]: E. coli DRC41 culture turbidity changes, primary screen, E. coli filamentation inducer project, strain DRC41, OD650, 48 h (AID 1152).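 Further: E. coli MC1000 strain DRC41 lacking acrAB efflux pump and sulA.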 The following applies: E. coli DRC41 (acrAB sulA), higher = more signal, called active from +8 up or from −8 down.
Test [2] can be described thus: small-molecule binders of probe aLefty1, primary screen, biochemical, small-molecule microarray, 635/667 nm fluorescence (AID 1153).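 Further: score merges spot fluorescence with signal-to-noise ratio from the scanned slide images.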 The following applies: higher = more signal.
The nature of test [3]: PSAC antagonists in infected red cells, primary screen, cell-based, P. falciparum Indochina, OD700, 1 h (AID 1154). The note with it: P. falciparum Indochina infected RBC osmotic lysis, higher = more signal, called active from +8 up or from −8 down.
Test [4] can be described thus: PSAC antagonists in infected red cells, primary screen, cell-based, P. falciparum Indochina, OD700, 2 h (AID 1155).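 Further: lysis reports solute entry through the parasite surface anion channel PSAC; channel blockers reduce lysis of infected cells.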 The note with it: P. falciparum Indochina infected erythrocytes, osmotic lysis OD700; higher = more signal, called active from +8 up or from −8 down.
Test [5] in a line: osmotic lysis modulators in infected erythrocytes, primary screen, PSAC antagonist project, cell-based, P. falciparum Indochina, OD700, 3 h (AID 1156). The note with it: higher = more signal, called active from +8 up or from −8 down.
The nature of test [6]: PSAC antagonists in infected red cells, primary screen, cell-based, P. falciparum Indochina, OD700, 18 h (AID 1157). The following applies: P. falciparum Indochina infected erythrocytes, osmotic lysis OD700, 18 h; higher = more signal, called active from +8 up or from −8 down.
Test [7] in a line: modulators of S6 phosphorylation in cells, primary screen, cell-based, A549, cytoblot, luminescence, serum-stimulated (AID 1158).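 Further: serum-stimulated A549 lung adenocarcinoma cells; signal is phosphorylated S6 detected by cytoblot immunostaining with HRP secondary.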 The note with it: A549 phospho-S6 cytoblot, 5 h, higher = more signal.
In test [8] the target is NADPH oxidase 2 (Homo sapiens) (UniProt P04839). Description: NOX2-dependent H2O2 signal modulators, primary screen, NOX inhibitor project, cell-based, HEK293-NOX2, PMA-stimulated, Amplex Red fluorescence (AID 1159). Further: test concentration not given here. The following applies: 45 min, higher = more signal, called active from +8 up or from −8 down.
Chain of NADPH oxidase 2 (Homo sapiens) (P04839 whole entry, looked up): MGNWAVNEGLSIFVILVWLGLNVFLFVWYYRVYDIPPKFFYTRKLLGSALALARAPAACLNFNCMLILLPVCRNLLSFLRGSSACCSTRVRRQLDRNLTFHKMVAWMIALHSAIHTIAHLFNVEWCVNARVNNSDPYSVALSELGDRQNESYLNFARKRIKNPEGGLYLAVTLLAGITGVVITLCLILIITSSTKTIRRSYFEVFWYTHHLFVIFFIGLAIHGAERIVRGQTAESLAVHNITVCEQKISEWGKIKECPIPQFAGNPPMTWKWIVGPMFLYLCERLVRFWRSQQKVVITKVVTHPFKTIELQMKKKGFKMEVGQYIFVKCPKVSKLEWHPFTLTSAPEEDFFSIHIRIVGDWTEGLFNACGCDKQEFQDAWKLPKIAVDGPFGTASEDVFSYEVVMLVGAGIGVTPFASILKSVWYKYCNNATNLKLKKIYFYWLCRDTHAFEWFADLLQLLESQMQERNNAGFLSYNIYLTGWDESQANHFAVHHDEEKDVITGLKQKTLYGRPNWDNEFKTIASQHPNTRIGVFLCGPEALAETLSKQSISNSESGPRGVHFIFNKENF
The target in test [9] is NADPH oxidase 4 (Homo sapiens) (UniProt Q9NPH5). Description: NOX4-dependent H2O2 signal modulators, primary screen, NOX inhibitor project, cell-based, HEK293-NOX4, tetracycline-induced, Amplex Red fluorescence (AID 1160). The note with it: 45 min, higher = more signal, called active from +8 up or from −8 down.
Chain of NADPH oxidase 4 (Homo sapiens) (Q9NPH5 whole entry, looked up): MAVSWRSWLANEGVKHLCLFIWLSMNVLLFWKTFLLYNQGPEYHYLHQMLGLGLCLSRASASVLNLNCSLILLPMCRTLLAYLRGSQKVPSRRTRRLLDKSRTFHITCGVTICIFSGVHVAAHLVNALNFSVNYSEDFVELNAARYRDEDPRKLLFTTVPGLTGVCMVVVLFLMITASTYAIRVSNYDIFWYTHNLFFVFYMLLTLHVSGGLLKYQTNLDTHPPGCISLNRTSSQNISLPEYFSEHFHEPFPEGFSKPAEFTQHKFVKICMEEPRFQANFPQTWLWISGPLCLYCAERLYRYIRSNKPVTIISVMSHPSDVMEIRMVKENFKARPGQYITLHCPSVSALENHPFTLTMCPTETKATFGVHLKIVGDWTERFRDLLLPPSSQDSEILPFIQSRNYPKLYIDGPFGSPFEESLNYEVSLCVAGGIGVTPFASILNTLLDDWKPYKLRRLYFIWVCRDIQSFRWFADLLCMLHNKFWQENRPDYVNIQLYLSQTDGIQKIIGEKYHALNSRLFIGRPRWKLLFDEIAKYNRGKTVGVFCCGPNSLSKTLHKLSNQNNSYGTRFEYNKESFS
Test [10] has as its target NADPH oxidase 5 (Homo sapiens) (UniProt Q96PH1). Nature of the test: NOX5-dependent H2O2 signal modulators, primary screen, NOX inhibitor project, cell-based, HEK293-NOX5, Amplex Red fluorescence (AID 1161). The following applies: HEK293-NOX5, ionomycin, 45 min, higher = more signal.
Test [11] can be described thus: A549 cell viability effects, profiling panel, calcein-AM fluorescence, 48 h, basal (AID 1162). Further: test concentration not given here. The following applies: higher = more signal.
The nature of test [12]: adipocyte viability effects, profiling panel, cell-based, 3T3-L1 adipocytes, calcein-AM fluorescence, 48 h, basal (AID 1163). Further: test concentration not given here. The note with it: 3T3-L1 adipocytes viability, higher = more signal.
Test [13] can be described thus: HepG2 cell viability effects, profiling panel, calcein-AM fluorescence, 48 h, basal (AID 1164). Further: test concentration not given here. The note with it: higher = more signal.
A short description of test [14]: MM1S cell viability effects, profiling panel, calcein-AM fluorescence, 48 h, basal (AID 1165).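 Further: viability of MM1S multiple myeloma cells under basal unstimulated conditions; test concentration not given here.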 The following applies: higher = more signal.
Test [15] in a line: basal RPMI8226 viability, no added stimulus, profiling panel, cell-based, calcein-AM fluorescence, 48 h, PK04 Diversity Set (AID 1166).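 Further: cells grown under basal conditions without added stimulus; test concentration not given here.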 The note with it: RPMI8226 myeloma viability, higher = more signal.
A short description of test [16]: basal HepG2 mitochondrial membrane potential changes, profiling panel, cell-based, JC-1 fluorescence, 24 h, 100 nL compound (AID 1167). Further: test concentration not given here. The following applies: higher = more signal.
Test [17] in a line: basal 3T3-L1 adipocyte mitochondrial potential changes, profiling panel, cell-based, JC-1 fluorescence, 3T3-L1 adipocytes, 24 h, 100 nL compound (AID 1168). Further: test concentration not given here. The note with it: JC-1 mitochondrial fluorescence, higher = more signal, called active from +8 up or from −8 down.
A short description of test [18]: basal RPMI8226 mitochondrial membrane potential changes, profiling panel, cell-based, JC-1 fluorescence, 24 h, 100 nL compound (AID 1169). Further: test concentration not given here. The following applies: RPMI8226 myeloma, JC-1 mitochondrial potential fluorescence, higher = more signal.
Test [19] can be described thus: basal MM1S mitochondrial membrane potential changes, profiling panel, cell-based, JC-1 fluorescence, 24 h, 100 nL compound (AID 1170). Further: test concentration not given here. The note with it: higher = more signal.
Test [20] in a line: A549 lung cancer cell viability effects, profiling panel, resazurin fluorescence, 24 h, PK04 Diversity Set (AID 1171). Further: test concentration not given here. The note with it: higher = more signal, called active from +8 up or from −8 down.

Chain of NADPH oxidase 5 (Homo sapiens) (Q96PH1 whole entry, looked up): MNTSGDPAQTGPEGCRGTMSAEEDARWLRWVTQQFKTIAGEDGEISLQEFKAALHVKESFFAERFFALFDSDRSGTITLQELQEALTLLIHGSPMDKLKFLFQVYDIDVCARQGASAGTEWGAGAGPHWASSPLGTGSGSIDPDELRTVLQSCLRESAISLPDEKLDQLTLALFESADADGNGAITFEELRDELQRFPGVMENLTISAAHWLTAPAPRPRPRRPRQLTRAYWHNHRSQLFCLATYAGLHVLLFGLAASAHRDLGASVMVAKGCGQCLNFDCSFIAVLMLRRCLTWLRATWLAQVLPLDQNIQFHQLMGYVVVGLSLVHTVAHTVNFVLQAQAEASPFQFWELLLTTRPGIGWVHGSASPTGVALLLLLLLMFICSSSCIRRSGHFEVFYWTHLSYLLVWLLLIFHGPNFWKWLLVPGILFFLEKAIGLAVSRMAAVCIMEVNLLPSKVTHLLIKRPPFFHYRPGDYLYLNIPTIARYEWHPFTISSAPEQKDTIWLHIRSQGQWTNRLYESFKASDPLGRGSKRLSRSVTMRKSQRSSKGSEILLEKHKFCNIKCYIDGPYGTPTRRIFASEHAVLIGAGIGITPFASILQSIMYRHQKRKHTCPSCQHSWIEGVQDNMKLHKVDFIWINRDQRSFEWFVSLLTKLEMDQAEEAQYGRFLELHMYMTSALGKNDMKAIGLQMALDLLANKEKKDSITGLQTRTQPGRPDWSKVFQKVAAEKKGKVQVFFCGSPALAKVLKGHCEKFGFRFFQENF

In the case of `CCOC(=O)C[C@H]1[C@H](OC(=O)c2cc3ccccc3oc2=O)[C@@H](NC(=O)CC(C)C)c2cc(OCCCO)ccc2N1C(=O)Cc1ccc(OC)cc1`, the z-score in test [1] is -0.752 (inactive); in test [3], 5.95 (inactive); in test [4] it was 0.711 (inactive); in test [5], 0.863 (inactive); in [6] it was 0.5 (inactive); in test [7], -0.0561. The z-score was 0.166 (inactive) in test [8]; 0.381 (inactive) in test [9]; 1.38 in test [10]; 0.746 in test [11]; 0.967 in test [12]; 0.535 in test [13]. Moreover, the z-score in test [14] is 0.12; in [15], 0.28; in [16] it was 0.433; in test [17], -0.119 (inactive); in test [18], 0.421; in test [19], 0.328. For the same compound, the z-score in test [20] was -0.546 (inactive). In addition, the composite z-score in test [2] is -0.193.
On to `CCOC(=O)C1=CCC(c2cc3ccccc3[nH]2)N(CCN2CC(C(=O)OCC)=CCC2c2cc3ccccc3[nH]2)C1` (stereo not given), for which the z-score in test [1] was -0.889 (inactive); in test [3] it was 4.01 (inactive); in test [4], 1.41 (inactive); in test [5], 2.42 (inactive); in test [6] it was 1.03 (inactive); in test [7], 1.56. The z-score is -0.756 (inactive) in [8]; -0.315 (inactive) in [9]; -0.307 in [10]; -0.638 in test [11]; 0.552 in test [12]; 0.105 in [13]. The z-score is 0.183 in [14]; -0.54 in test [15]; -0.4 in test [16]; -0.73 (inactive) in test [17]; -0.111 in test [18]; -1.83 in [19]. Further, the z-score in test [20] was 0.161 (inactive). The composite z-score in [2] was found to be 0.379.
As for `C=CCOC(=O)[C@@H]1[C@H]2C(=O)O[C@H](c3ccccc3)[C@H](c3ccccc3)N2[C@H](c2ccc(OCCOC(=O)[C@H]3C[C@H]4C(=O)N5CCC[C@H]5C(=O)N4[C@H]3c3cccc(OCCO)c3)cc2)[C@@]12C(=O)Nc1ccc(I)cc12`, the z-score in test [1] is -0.565 (inactive); in test [3] it was 1.72 (inactive); in [4], 1.39 (inactive); in [5], -0.341 (inactive); in [6], 0.84 (inactive); in test [7], -0.101. The z-score is 0.929 (inactive) in test [8]; 0.788 (inactive) in [9]; 0.32 in test [10]; -0.302 in [11]; -0.506 in [12]; -0.28 in test [13]. In addition, the z-score was 0.328 in test [14]; -0.0082 in test [15]; -2.08 in test [16]; 0.667 (inactive) in [17]; -0.16 in test [18]; -0.998 in [19]. In test [20], the z-score was 0.0981 (inactive). This compound displayed a composite z-score in test [2] of -0.101.
As to `COCCOC(=O)N1C(=O)[C@@]2(c3ccccc31)[C@H](c1ccc(O)cc1)N1[C@H](c3ccccc3)[C@H](c3ccccc3)OC(=O)[C@H]1[C@@H]2C(=O)N1CCCCCCC1`, the z-score is -0.59 (inactive) in test [1]; -0.0501 (inactive) in test [3]; 0.619 (inactive) in test [4]; -0.363 (inactive) in test [5]; 0.14 (inactive) in test [6]; -0.43 in test [7]. Further, the z-score in test [8] was 0.54 (inactive); in test [9] it was 0.898 (inactive); in [10] it was 1.32; in test [11], -0.438; in [12], -0.688; in [13] it was 0.313. In addition, the z-score in test [14] was -0.474; in [15], -1.26; in test [16] it was -1.25; in test [17], -1.07 (inactive); in test [18], 0.167; in [19] it was 0.584. Further, the z-score in test [20] was -0.257 (inactive). Also, the composite z-score in test [2] was found to be 2.86.
As to `CC1CC/C=C\[C@H]2OC34C=CCN(c5ccc6ccccc6c5)C(=O)[C@H]3N(C(C)CO)C(=O)[C@@H]4C2C(=O)O1` (stereo not given in full), the z-score in test [1] was -0.114 (inactive); in [3], 0.856 (inactive); in test [4] it was 0.222 (inactive); in test [5], 0.927 (inactive); in test [6], 0.233 (inactive); in test [7], -0.347. The z-score in test [8] was 0.995 (inactive); in test [9] it was -0.181 (inactive); in test [10] it was 1.58; in test [11] it was -0.326; in test [12] it was -4.43; in test [13], 1.05. Also, the z-score in test [14] is 1.6; in test [15], -0.311; in test [16], 0.333; in test [17] it was 0.0486 (inactive); in [18] it was 0.195; in test [19] it was -0.532. Moreover, the z-score in [20] is -0.0299 (inactive). This compound also returned a composite z-score in test [2] of -0.0933.
`CC(=O)NCCCC[C@@H]1NC(=O)[C@H]2C[C@@H](C(=O)NCCCCCCNC(=O)CS)[C@@H](c3cccc(OCCO)c3)N2C1=O`: the z-score in test [1] is -0.337 (inactive); in test [3], 3.07 (inactive); in test [4] it was 0.858 (inactive); in test [5] it was 1.18 (inactive); in [6], 0.448 (inactive); in test [7], -0.754. The z-score in [8] was 1.6 (inactive); in test [9], -0.667 (inactive); in test [10], 0.443; in [11] it was -0.769; in [12] it was 0.251; in test [13], -0.644. Besides, the z-score is -0.504 in [14]; 0.236 in test [15]; -1.4 in test [16]; -0.306 (inactive) in test [17]; 0.186 in test [18]; -0.0983 in test [19]. In addition, the z-score in test [20] was -0.131 (inactive). The composite z-score in [2] is -0.101.
With `O=C(NCc1ccccc1)[C@@H]1c2ccccc2C(=O)N(Cc2ccc(OC(F)(F)F)cc2)[C@H]1c1ccc(CO)cc1`, the z-score is 0.39 (inactive) in test [1]; 3.9 (inactive) in test [3]; 0.566 (inactive) in [4]; 1.56 (inactive) in [5]; 0.158 (inactive) in test [6]; 0.503 in test [7]. In addition, the z-score in [8] is -3.06 (inactive); in test [9], 0.263 (inactive); in [10], 0.401; in [11], 1.29; in [12], 0.711; in test [13] it was 0.77. The z-score was -0.279 in [14]; 0.473 in test [15]; 2.44 in test [16]; -0.602 (inactive) in test [17]; -0.728 in [18]; 0.809 in [19]. The z-score in [20] was 1.39 (inactive). This compound showed a composite z-score in [2] of 0.656.
For the compound `CCCCC(O)C1C=CC2C(=O)N(c3ccccc3)C(=O)C2N1Nc1ccc(C#N)cc1` (stereo not given), the z-score in [1] is -0.964 (inactive); in test [3], 16.7 (active); in test [4] it was 2.94 (inactive); in [5], 2.36 (inactive); in test [6], 1.39 (inactive); in test [7] it was -0.809. Also, the z-score was -0.444 (inactive) in [8]; -4.26 (inactive) in test [9]; -1.98 in test [10]; 0.233 in [11]; 0.15 in test [12]; 1.2 in test [13]. For the same compound, the z-score in test [14] is 0.105; in test [15], 0.0528; in [16], -0.622; in test [17] it was -1.19 (inactive); in test [18] it was -0.0799; in test [19], -0.0525. Besides, in test [20], the z-score is -0.151 (inactive). In [2], this compound gave a composite z-score of 0.598.
Consider `O=C1C2C=CC(C(O)c3c(F)cccc3Cl)N(Nc3ccc([N+](=O)[O-])cc3)C2C(=O)N1c1ccccc1` (stereo not given), for which the z-score in [1] is -0.262 (inactive); in test [3], 30 (active); in test [4] it was 21 (active); in [5] it was 2.34 (inactive); in test [6] it was 1.76 (inactive); in test [7], -0.24. Besides, the z-score in test [8] is -1.5 (inactive); in test [9] it was -2.29 (inactive); in test [10], -1.9; in test [11], -1; in test [12], -0.0012; in [13], -0.645. Besides, the z-score in test [14] was 0.19; in test [15], -1.09; in test [16], -1.14; in [17], -1.26 (inactive); in [18] it was -0.209; in test [19], -0.542. For the same compound, the z-score in test [20] is 0.372 (inactive). Moreover, in [2], the composite z-score is 0.218.
